{"source": "PubChem BioAssay (NCATS)", "note": "Records with an inconclusive call do not appear. Entries that show only a call come without a potency. The source made the active and inactive calls. Calls follow the shape of the dose curve; as a rule, active = well fitted cell-killing curve with a large enough effect; inconclusive = small, poorly fitted or top-dose-only effect, or effect the other way; inactive = no such curve, though single readings can be large or run the other way. Potency is read from the fitted curve at half-maximal effect.", "data": [{"assay": "MultiTox-Fluor Cytotoxicity Assay - LYMP1-002 - Dead Cells (AID 960); also: nearly all actives have a fitted effect of over 60% in size", "conditions": "LYMP1-002 lymphoblastoid cells, dead-cell protease fluorescence; series mostly up to 46.1 µM", "source_text": "NIH Chemical Genomics Center [NCGC]\nNIH Molecular Libraries Screening Centers Network [MLSCN]\nNational Institutes of Environmental Health Sciences [NIEHS]\nNational Toxicology Program [NTP]\nWe have developed a 1536-well cell-based assay for quantitative high throughput screening (qHTS) against a number of cell lines to determine in vitro cytotoxicity of small molecules. This particular assay uses a human lymphoblastoid cell line (LYMP1-002) purchased from Coriell Institute.\nNCGC Assay Protocol Summary:\nThe MultiTox-Fluor Cytotoxicity Assay (Promega) is a homogeneous method to simultaneously measure the relative number of live and dead cells in culture by detecting changes in cell membrane integrity. There are two fluorogenic peptide substrates in the assay reagent. Viable cells are determined when the cell-permeant substrate (GF-AFC) enters the cell and is cleaved by protease from live cells resulting in liberated fluorophore. This live-cell protease activity restricted to viable cells is proportional to cell number. The dead cells are determined by using fluorogenic cell-impermeant peptide substrate (bis-AAF-R110) which cleaved by dead cell proteases leaking from damaged cell membrane.\nUsing the MultiTox-Fluor Cytotoxicity Assay, the relative number of dead cells was measured in the lymphoblastoid cell line with complete culture medium following compound treatment for 16 hours. The assay was performed in opaque black Kalypsys 1536-well plates. In the screen, tetraoctylammonium bromide was used as positive control. Library compounds were measured for their ability to cause acute toxicity in the cell line, as reflected by an increase in dead cell protease activity, in a concentration-dependent manner. Data were normalized to the controls for basal activity (DMSO only) and 100% stimulation (15 uM tetraoctylammonium bromide). AC50 values were determined from concentration-response data modeled with the standard Hill equation.\nqHTS protocol for MultiTox-Fluor Cytotoxicity assay\n[Step] [Parameter] [Value] [Description]\n1. Reagent; 5 uL; 2500 lymphoblastoid cells/well\n2. Time; 5 hr; 37 C incubation\n4. Controls; 23 nL; Tetraoctylammonium bromide 6.4pM to 92 uM\n5. Time; 16 hr; 37 C incubation\n6. Reagent; 5 uL; MuliTox-Fluor Assay reagent\n7. Time; 60 min; Room Temperature\n8. Detection; dead-cell fluorescence (Ex/Em=485/520); EnVision plate reader\nKeywords: cytotoxicity, lymphoblastoid cell line, fluorescence, NTPHTS, NTPHTS_NCGC, NIEHS, EPA, DSSTox, MLSMR, MLSCN, NIH Roadmap, qHTS, NCGC", "values": [{"molecule": "c1ccc2c(c1)Nc1ccccc1S2", "Potency": "inactive"}, {"molecule": "OCCOc1ccccc1", "Potency": "inactive"}, {"molecule": "Oc1ccccc1-c1ccccc1", "Potency": "inactive"}, {"molecule": "Oc1ccc(Cl)cc1Cc1ccccc1", "Potency": "inactive"}, {"molecule": "N[C@@H](Cc1ccc(N(CCCl)CCCl)cc1)C(=O)O", "Potency": "inactive"}, {"molecule": "CC(=O)Oc1ccccc1C(=O)Nc1ncc([N+](=O)[O-])s1", "Potency": "25.1 µM (active)"}, {"molecule": "CCCC(C)(COC(N)=O)COC(=O)NC(C)C", "note": "(stereo not drawn)", "Potency": "inactive"}, {"molecule": "CC(C)C(=O)Nc1ccc([N+](=O)[O-])c(C(F)(F)F)c1", "Potency": "15.8 µM (active)"}, {"molecule": "CCOP(=S)(OCC)Oc1cc(C)nc(C(C)C)n1", "Potency": "inactive"}, {"molecule": "Cc1c(O)cccc1C(=O)N[C@@H](CSc1ccccc1)[C@H](O)CN1C[C@H]2CCCC[C@H]2C[C@H]1C(=O)NC(C)(C)C", "Potency": "31.6 µM (active)"}, {"molecule": "NCC(O)c1ccc(O)cc1", "note": "(stereo not drawn)", "Potency": "inactive"}, {"molecule": "Oc1cccc2cccnc12", "Potency": "15.8 µM (active)"}, {"molecule": "CN(C)CCC=C1c2ccccc2CCc2ccccc21", "Potency": "25.1 µM (active)"}]}]}
